# Bioassay records from PubChem BioAssay.
# NR1D1 modulator: modulators of human Rev-erb alpha DNA binding. P20393. Rev-erbα–FITC-DNA binding, fluorescence polarization, 90 min. activity, % at 10 µM. 0.79% of 370,000 active. AID 1259318;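 active means activity above about 14%, limit read from the data; passing the limit was not always enough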;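 further: 0% = DMSO wells with 35 nM protein and 100% = DMSO wells with 750 nM protein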
# PG9 binder: binds the HIV-1 gp120 antibody PG9; TR-FRET gp120-PG9 antibody binding; inhibition, % at 6.7 µM; 0.43% of 360,000 active; in the data active means inhibition above about 8.5%
# ABCB6 inh MLPCN: blocks the human ABCB6 transporter | K562-ABCB6 porphyrin accumulation, flow cytometry, 1 h; active compounds read low | Q9NP58 | 0.19% of 360,000 active | fluorescence ratio to DMSO, % at 10 µM;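 active means fluorescence ratio to DMSO below 75%, the collection mean minus 3 SD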;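 further: signal is porphyrin accumulated inside mitochondria; 100% equals median channel fluorescence of DMSO control wells; lower ratio means ABCB6 inhibition with less porphyrin fluorescence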
# Granule exo inh: lytic granule exocytosis inhibition; TALL-104 LAMP-1 surface exposure, flow cytometry; cells stimulated with thapsigargin and PMA; inhibition, % at 10 µM; 0.66% of 360,000 active; AID 651702;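 active means inhibition above about 55%, limit read from the data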
# VLA-4 inh: inhibition in a human VLA-4 binding assay | 0.2% of 330,000 active | VLA-4 expressing cells, ligand binding flow cytometry | inhibition, % (about 7 µM as worked out from the volumes in the protocol) | AID 2557; in the data active means inhibition above about 50%
# Exocytosis CP01: blocks lytic granule exocytosis | shares compounds with Granule exo inh | TALL-104 cells, LAMP-1 externalization, flow cytometry; stimulated with PMA plus thapsigargin | inhibition, % at 10 µM | 11% of 1,500 active; in the data active means inhibition above about 60%;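 further: 0% = stimulated vehicle wells and 100% = unstimulated wells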
# Starred values were filed as active, the others as inactive; / = no result shown. In the library only some 2% were active in any assay of this set; here they are far more common.
SMILES,NR1D1 modulator,PG9 binder,ABCB6 inh MLPCN,Granule exo inh,VLA-4 inh,Exocytosis CP01
Cc1ccc2nc(CN(C)C(=O)[C@H](CCc3ccccc3)NC(=O)[C@H]3O[C@@H](n4cnc5c(N)ncnc54)[C@H](O)[C@@H]3O)[nH]c2c1,0,0,/,/,/,/
C=CCN(CC#Cc1ccccc1)CC1CC1,2,/,/,/,/,/
CCC(=O)Nc1cccc(NC(=S)NC(=O)c2ccccc2)c1,-5,-4,96,-5,10,/
CCOc1ccc2cc(C(=O)c3ccccc3)c(=O)oc2c1,18,1,100,3,23,/
COc1cccc(N2C(=O)CC(Sc3nc(C)cc(C)n3)C2=O)c1 (configuration not stated),-2,-2,98,-13,9,/
Cc1noc(C)c1S(=O)(=O)N(CC(=O)NCCc1ccccc1)c1ccc(C(C)C)cc1,8,0,103,56*,6,-14
COc1cccc(C2/C(=C(/O)c3ccc4c(c3)CC(C)O4)C(=O)C(=O)N2CCCn2ccnc2)c1 (configuration not stated),-2,3,106,-1,-120,/
Cc1cc(NC(=O)CCN2CCN(C/C=C/c3ccccc3)CC2)ccc1Br,-6,-1,101,60*,0,-1
Cc1cc(C)nc(NC(=NCCc2c[nH]c3ccccc23)NC(=O)C(C)(C)C)n1,-4,1,91,83*,18,-3
COC(=O)C1=C(C)N(Cc2cccc(C(F)(F)F)c2)C(=NCc2ccc(OC)cc2)NC1c1ccc(Cl)cc1 (configuration not stated),-6,0,/,/,/,/
CCc1ccc(CN(Cc2cccnc2)C(=O)/C=C/c2ccc(OC)cc2)cc1,3,4,133,61*,-11,-14
COc1ccc(-c2nnc(SCC(=O)Nc3ccc(S(=O)(=O)Nc4nccs4)cc3)n2-c2ccc(OC)cc2)cc1,-3,/,/,/,/,/
Cc1ccc(C)c(CN2CCC(CNC(=O)Nc3ccc(F)c(Cl)c3)CC2)c1,0,-2,98,58*,5,0
CCOC(=O)[C@]12CCCC3=C1N(CCC3)C(=O)[C@@H](CC(=O)NCc1ccc(OC)c(OC)c1)C2,1,/,/,/,/,/
COc1ccc(CCN2CCCC(CN(C)Cc3cc(OC)ccc3OC)C2)cc1 (configuration not stated),2,1,100,72*,12,-14
CCCCC[C@@H](C)N1C[C@@H](COCc2ccccc2)Oc2cc(N3CC[C@H](N(C)C)C3)ccc2S1(=O)=O,8,1,104,56*,/,69*
Cc1cccc(CN2CCC(C(=O)Nc3cccc(-c4cccc(F)c4)c3)CC2)n1,5,3,93,62*,4,-8
N#Cc1c(SCC(N)=O)nc2c(c1-c1ccc(O)cc1)CCCC2,2,0,97,-1,14,/
O=C(O)Cn1c(=O)n(Cc2ccccc2)c2ccccc21,-11,1,107,58*,-2,-4
NCCc1c(-c2ccccc2)n(-c2ccccc2)c2ccccc12,7,-1,92,91*,/,70*
COc1ccc(NC(=O)C2C(c3ccccc3)C2(Cl)Cl)c(OC)c1 (configuration not stated),-2,1,91,66*,3,-14
CCCCNS(=O)(=O)CC1NCc2cc(F)ccc21 (configuration not stated),5,/,/,/,/,/
CCCN1CCN(CCCNC(=O)c2cc3c(s2)-c2c(C)cccc2OC3)CC1,-3,1,100,65*,5,-1
Cc1cc(N2CCN(c3nc(-c4ccc([N+](=O)[O-])cc4)cs3)CC2)c2ccccc2n1,3,-1,99,66*,0,79*
CCOC(=O)N1CCN(c2ncnc3c2[nH]c2ccc(OC)cc23)CC1,-2,-1,79,-3,17,/
CCN1CCCCC(NC(=O)c2ccccc2C)C1=O (configuration not stated),-1,/,/,/,/,/
COc1ccc(C(=O)/C=C2\C(=O)Nc3ccc(Br)cc32)cc1,6,-1,100,82*,/,40
O=C(CC(Sc1ccc(Br)cc1)C(=O)O)c1ccc(F)cc1 (configuration not stated),2,-2,91,69*,1,-13
